Laboratory results published in PubChem BioAssay (NCI).
The panel holds about 79,000 compounds, 15% with a hit somewhere; the sample as a whole holds those more often. Calls of active or inactive are those of the source. No stated cut-off is given here; in the data, active means growth inhibition above about 70%; inactive means the rest.

Experiment: NCI Yeast Anticancer Drug Screen. Data for the wt2 strain (AID 169);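 further: 0% = growth of vehicle-treated yeast cultures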
Conditions: S. cerevisiae wt2 strain growth inhibition; at 3.7 µM; hits give high values
Summary of the method: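 Yeast cells were exposed to test compounds, and growth inhibition was measured relative to vehicle-treated controls.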

Structure (SMILES)	growth inhibition
CCN(CC)CC[n+]1ccc2c(C)c3[nH]c4ccc(O)cc4c3c(C)c2c1	0% (inactive)
O=[n+]1c2ccc(Cl)cc2n([O-])c2ccc(Cl)cc21	-8% (inactive)
CCOP(=O)(OCC)C(Cc1ccccc1)N=C(c1ccccc1)c1ccccc1 (centres undefined)	6% (inactive)
CC[C@@]1(O)C(=O)OCc2c1cc1n(c2=O)Cc2cc3c(N)cccc3nc2-1	-9% (inactive)
COC1C=COC2(C)Oc3c(C)c(O)c4c(c3C2=O)/C(=N/C2CCC(O)OC2C)C=C(NC(=O)/C(C)=C\C(=O)C2CC2C(O)C(C)C(O)C(C)C(OC(C)=O)C1C)C4=O (centres undefined)	1% (inactive)
COc1cc2c(c(OC)c1OC)-c1c(cc3c(c1OC)OCO3)CC(C)C(C)(O)C2OC(=O)c1ccccc1 (centres undefined)	-28% (inactive)
O=c1ssc2ncccc12	-4% (inactive)
O=C1C2C(C(=O)N1c1ccc(OCc3ccccc3)cc1)C1c3ccccc3C2C2CCCCN21 (centres undefined)	-4% (inactive)
COc1ccc(-c2cn(-c3ccc(I)cc3)c3ncnc(N)c23)cc1	-8% (inactive)
CCOC(=O)C(NC(=O)c1ccccc1)(N1CCN(c2cc3c(cc2F)c(=O)c(C(=O)O)cn3C2CC2)CC1)C(F)(F)F (centres undefined)	-2% (inactive)
C/C(=N\O)C1CC2C=C(C#N)C1N(Cc1ccccc1)C2 (centres undefined)	-2% (inactive)
CC/C(=C(\c1ccccc1)c1ccc(OCCN(C)C)cc1)c1ccccc1	-15% (inactive)
COc1ccccc1N=NC(C(=O)c1ccccc1)C(=O)c1ccccc1	5% (inactive)
CC(O)C(O)C(O)C(/C=N\Nc1ccccc1)=N/Nc1ccccc1 (centres undefined)	8% (inactive)
COc1ccc(/C=C2\SC(=S)N(/C=C/c3nc4ccccc4[nH]c3=O)C2=O)cc1OC	3% (inactive)
N#CN=Nc1cc(Cl)c(N=NC#N)cc1Cl	1% (inactive)
Cc1ccc(S(=O)(=O)Oc2cc(Cl)c(Cl)cc2Cl)cc1	-9% (inactive)
c1ccc2c(c1)Oc1cccc3cccc-2c13	0% (inactive)
O=C(c1ccc(Cl)cc1Cl)C(Cl)Cl	-7% (inactive)
CC(C)C1=CCC2C(=C1)CCC1C(C)(C(=O)O)CCCC21C (centres undefined) (tested in a mixture with another compound)	-40% (inactive)

Structure (SMILES)	growth inhibition
COc1cc(/C=C2\CCc3ccccc3C2=O)cc(OC)c1OC	0% (inactive)
CC(=O)[O][Bi]([c]1ccccc1)[c]1ccccc1	4% (inactive)
S=C(N/N=C/c1ccccn1)Nc1ccc(Cl)cc1	-6% (inactive)
COc1cc(CC2CC(c3ccc4c(c3)OCO4)OC2=O)cc(OC)c1OC (centres undefined)	-4% (inactive)
CNC1C(OC2C(OC3C(O)C(O)C(N=C(N)N)C(O)C3N=C(N)N)OC(C)C2(O)CO)OC(CO)C(O)C1O (centres undefined)	0% (inactive)
NNC(=O)CCc1ccc2ccc3ccccc3c2c1	-1% (inactive)
Oc1ccc2ccccc2c1C(c1ccc(Cl)cc1)c1c(O)ccc2ccccc12	-36% (inactive)
CCCCN(CCCC)CCSc1ccc(Cl)cc1	3% (inactive)
CCC(C)COC(=O)c1ccc(N=Cc2ccc(C=Nc3ccc(C(=O)OCC(C)CC)cc3)cc2)cc1 (centres undefined)	-2% (inactive)
CC1(C)C(=O)OC(n2cc(F)c(=O)[nH]c2=O)C1=O (centres undefined)	20% (inactive)
O=[N+]([O-])CC(SCc1ccccc1)c1ccc2c(c1)OCO2 (centres undefined)	8% (inactive)
COc1cc2c(cc1[N+](=O)[O-])C(=O)C(Br)(Br)CCC2	11% (inactive)
OCC1OC(OCC(O)C(O)C(O)C(/C=N/Nc2ccccc2)=N/Nc2ccccc2)C(O)C(O)C1O (centres undefined)	7% (inactive)
COc1ccc(N=C2C(=O)Nc3ccc(Br)cc32)cc1	1% (inactive)
Cn1c(=O)c2ccccc2c2ccccc21	-1% (inactive)
CC[n+]1ccc2c(C)c3[nH]c4ccc(O)cc4c3c(C)c2c1	-6% (inactive)
CC(=O)ON1C(=O)c2cccc3cccc(c23)C1=O	2% (inactive)
COc1ccc2ccc3ccccc3c2c1C=O	4% (inactive)
OC1CCCc2c1cc1ccc3cccc4ccc2c1c34 (centres undefined)	10% (inactive)
